# Assay outcomes as filed in PubChem BioAssay.
# Rab9 promoter act: Rab9 promoter activation. Huh7 Rab9 promoter-luciferase reporter, luminescence, 24 h. Potency, µM (doses to about 9.22 µM), for the others: top-dose activation, negative = inhibition, usual class: activators. 320,000 compounds, 2.8% hits. AID 485297; note: % of control where 0% means no effect; nearly all actives have a fitted effect of over 60% in size
#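 Luminescence read-out: Huh7 cells stably expressing Rab9-luciferase, treated 24 h with compound at 37 °C, then lysed with luciferase reagent for 10 min at ambient before reading.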
# ELG1 genotox: inducers of genotoxicity in HEK293T ELG1-luciferase cells; 330,000 compounds, 1.3% hits; Potency, µM (top dose mostly 46 µM), for the others: at the highest dose activity change, positive = activation, actives largely listed as activators; HEK293T ELG1-luciferase reporter, luminescence, 16 h; note: % of control where 0% means no effect; nearly all actives have a fitted effect of over 60% in size
#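 16 hr compound incubation (37 °C, 5% CO2) of HEK293T cells carrying luciferase-tagged ELG1; luciferase then measured by ONE-Glo luminescence after 30 min at RT.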
# NPC1 prom act: activates the NPC1 promoter. Huh7 NPC1 promoter luciferase reporter, 24 h. Potency, µM (highest dose often 9.22 µM), without a hit: at the highest dose activation, hits mostly activators. 320,000 compounds, 2.4% hits. AID 485313; note: % of control where 0% means no effect; nearly all actives have a fitted effect of over 60% in size
#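 In 1536-well qHTS, Huh7 cells harboring an NPC1 promoter–luciferase construct received compound for 24 h; activation was quantified by luminescence following luciferase reagent addition.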
# ELG1 repair inh: ELG1-dependent DNA repair inhibition | HEK293T ELG1-luciferase reporter, luminescence, 16 h; DNA damage induced by 5-fluorouridine | Potency, µM (highest dose often 46.1 µM), for inactives: top-dose activity change, negative = inhibition, actives largely listed as inhibitors | 330,000 compounds, 2.3% hits; note: % is set by controls: 0 for no effect and ±100 for the full control effect; nearly all actives have a fitted effect of over 55% in size
#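 Cells (2,000 per well) received 5-fluorouridine plus test compound or DMSO and were incubated 16 hr at 37 °C, 5% CO2. Luciferase activity was read by luminescence 30 min after ONE-Glo addition; signal suppression marked inhibition of damage-induced ELG1 function.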
# FLuc counter: counter-screen for miR-21 project: firefly luciferase inhibitors or activators; P08659; purified FLuc, Km substrates, luminescence inhibition; Potency, µM (doses to about 57.5 µM), inactives show at the highest dose activity change, negative = inhibition, actives largely listed as inhibitors; 360,000 compounds, 6.9% hits; AID 588342;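 note: plate controls were vehicle for no effect and reference inhibitor for full effect; nearly all actives have a fitted effect of over 55% in size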
# Target sequence (P08659 whole entry, looked up): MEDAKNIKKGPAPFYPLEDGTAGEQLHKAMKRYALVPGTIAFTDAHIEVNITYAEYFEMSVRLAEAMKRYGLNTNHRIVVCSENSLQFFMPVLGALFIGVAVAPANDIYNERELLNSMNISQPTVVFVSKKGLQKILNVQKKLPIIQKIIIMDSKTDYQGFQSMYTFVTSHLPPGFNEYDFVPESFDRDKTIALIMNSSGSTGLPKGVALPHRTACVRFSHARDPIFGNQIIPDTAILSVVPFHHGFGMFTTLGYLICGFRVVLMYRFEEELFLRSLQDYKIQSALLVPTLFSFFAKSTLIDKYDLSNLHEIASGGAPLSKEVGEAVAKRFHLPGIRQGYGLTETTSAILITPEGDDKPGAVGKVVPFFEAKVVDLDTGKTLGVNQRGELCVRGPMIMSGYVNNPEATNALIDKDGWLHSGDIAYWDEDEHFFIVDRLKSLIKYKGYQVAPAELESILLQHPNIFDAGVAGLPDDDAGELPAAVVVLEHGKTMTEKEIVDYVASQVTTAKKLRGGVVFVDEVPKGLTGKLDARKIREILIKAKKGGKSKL
#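 Purified P. pyralis luciferase (10nM final) with 10uM D-luciferin and 10uM ATP (Km levels) in 50mM Tris acetate pH 7.5, 10mM Mg acetate, 0.01% Tween-20, 0.05% BSA; qHTS 6-point titration, ~60 µM downward; luminescence read.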
# SMN2 splice up: increases expression of the SMN2 splice variant; AID 1458; Potency, µM (highest dose often 46.1 µM), without a hit: at the top dose activity change, positive = activation, most hits filed as activators; 210,000 compounds, 2.8% hits; HEK293 SMN2-luciferase splicing reporter, luminescence, 30-36 h; note: % of control where 0% means no effect; nearly all actives have a fitted effect of over 55% in size
#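 HEK293 cells carry an SMN2 minigene-luciferase reporter in which exon 7 inclusion puts luciferase in frame. Cells were seeded at 2000 cells/well, attached for 10-12 hours, then exposed to compounds for 30-36 hours at 37C before ONE-Glo luminescence.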
# Starred values were filed as active, the others as inactive; ? = inconclusive; . = not tested or not shown; [ ] = another dose, or the depositor's remark. The list is not random: actives were taken first. Their share in the collection is about 9.4%. Calls come from the whole dose curve; as a rule, active = well fitted curve in the direction sought with a large enough effect; inconclusive = small, poorly fitted or top-dose-only effect, or another doubt; inactive = no such curve, though single readings can be large; an effect the other way counts as inactive or inconclusive. Potency is the fitted concentration of half-maximal effect.
SMILES,Rab9 promoter act,ELG1 genotox,NPC1 prom act,ELG1 repair inh,FLuc counter,SMN2 splice up
CC(=O)c1c(C)[nH]c2ccccc2c1=O,1%,0%,-3%,-13%,2%,4%
Cc1ccc(OCC(=O)Nc2ccc(-c3nc4ccc(C)cc4o3)cc2)cc1,.,.,.,.,-2%,0.63µM*
Cc1cc(C(=O)COC(=O)c2ccc(Cl)c(S(N)(=O)=O)c2)c(C)n1CC1CCCO1 (centres undefined),0.71µM*,?,0.79µM*,?,1.5µM*,.
Cc1c(Cl)cccc1-n1ncc(C(=O)N2CCC(C)CC2)c1C1CCN(C(=O)OC(C)(C)C)CC1,.,.,.,.,5%,.
CC(C)(C)c1ccc(-c2cc(-c3ccccc3O)[nH]n2)cc1,0.28µM*,0.58µM*,0.32µM*,?,0.76µM*,.
O=C(C1CCN(S(=O)(=O)c2cccc3nsnc23)CC1)N1CC=C(c2ccccc2)CC1,-3%,-8%,-2%,18µM*,-9%,-38%
COc1cccc(-c2nc3ccc(O)cc3c(=O)o2)c1,2%,1%,-3%,-1%,4.8µM*,-10%
COc1ccc(CCNC(=O)CCc2cn(Cc3ccc(F)cc3)c3ccccc23)cc1OC,.,.,.,.,-8%,.
Cc1nc(-c2ccc(F)cc2)sc1CCNC(=O)c1ccccc1,.,.,.,.,-20%,.
O=C(Cc1ccccc1)N1CCc2ccccc21,12%,?,8%,?,-16%,-14%
CCOc1ccc(CCNC(=O)c2ccc(CS(=O)Cc3cccc(Cl)c3)o2)cc1 (centres undefined),-1%,-4%,-4%,-12%,17µM*,.
CC1CCN(Cc2c(O)ccc3c(=O)c(-c4cccc(Cl)c4)c(C(F)(F)F)oc23)CC1,.,.,.,.,2%,-4%
CCc1nc2ccc(C(=O)NCc3ccc(N(C)C)cc3)cc2nc1CC,.,.,.,.,-9%,.
O=C(CSc1nnc(-c2ccco2)n1Cc1ccccc1)NC(=O)NCc1ccccc1,1%,-8%,6%,18µM*,1%,-5%
O=C(N/N=C/c1ccc([N+](=O)[O-])o1)c1cc(-c2ccc(-c3ccccc3)cc2)nc2ccccc12,?,?,?,?,0.15µM*,2.5µM*
CCC(=O)N1CCCc2cc(S(=O)(=O)N3CCC(C(=O)Nc4ccccc4CC)CC3)ccc21,.,.,.,.,-7%,.
Cc1ccc(-c2csc(NC(=O)c3cccc(N4C(=O)CCC4=O)c3)n2)o1,-4%,-1%,0%,-17%,9.5µM*,-29%
O=C(COc1ccccc1Cl)Nc1ccc2c(c1)OCO2,?,3.5µM*,2.8µM*,?,3.4µM*,.
CC(=O)c1cccc(NC(=O)Cn2nc(C(F)(F)F)c3c2CCC3)c1,.,.,.,.,-2%,-28%
Cc1cc(Cl)c2oc(C(=O)N3CCN(C(=O)c4ccco4)CC3)c(C)c2c1,?,?,?,-21%,11µM*,.
Cc1ccc(/C=C2\Oc3c(ccc(O)c3CN3CCN(C)CC3)C2=O)cc1,-4%,8%,-1%,-23%,?,-2%
Fc1ccc(CSc2nc3ncccc3[nH]2)cc1,?,?,?,?,13µM*,?
Cc1ccc(/C=N/Nc2nncc(-c3ccccc3)n2)o1,?,12%,29%,?,-18%,?
O=[N+]([O-])c1ccc(Cl)c(S(=O)(=O)Nc2ccc(-c3ccc(N4CCCC4)nn3)cc2)c1,-3%,6%,-1%,27%,21µM*,.
COC(=O)CC[C@@H](C)C1CC[C@H]2[C@H]3CC[C@H]4C[C@@H]5CCC4(C)[C@@]3(O5)[C@@H](Br)[C@@H](Br)[C@@]12C (some centres undefined),.,.,.,.,.,-5%[9.22 µM]
SMILES,Rab9 promoter act,ELG1 genotox,NPC1 prom act,ELG1 repair inh,FLuc counter,SMN2 splice up
CCN(CC1CCCO1)C(=O)c1cc(COc2ccc(OC)cc2Cl)on1 (centres undefined),20%,7%,22%,?,?,.
Cc1ccc2nc(CSc3nnc(NC(=O)c4ccc(C(C)(C)C)cc4)s3)cc(=O)n2c1,.,.,.,.,-8%,.
CCOc1ccc(-n2nc(CO)c(C(=O)NCc3ccccn3)n2)cc1,.,.,.,.,?,-2%
Cc1ccnn1CC(=O)N/N=C/c1ccc([N+](=O)[O-])s1,-4%,-11%,-5%,13µM*,4%,.
COc1cc(C)ccc1OCC(=O)Nc1ccc2c(c1)OCO2,2.8µM*,?,?,?,7.6µM*,.
CCN(CC)C(=O)Cn1c(=O)nc(-c2ccccc2F)c2cc(Cl)ccc21,.,.,.,.,-3%,.
COc1cccc(NC(=S)NC(=O)Cc2ccc(Cl)cc2)c1,-1%,0%,-1%,-5%,-7%,.
CCCC(=O)Nc1nc2c(ncn2[C@@H]2O[C@H]3COP(=O)(O)O[C@@H]3[C@@H]2OC(=O)CCC)c(=O)[nH]1,.,.,.,.,.,-4%
CCOC(=O)c1ccc(NC(=O)c2nc[nH]c2C(=O)N[C@@H](Cc2ccccc2)C(=O)OC(C)(C)C)cc1,-9%,-11%,-8%,23µM*,2%,.
CCN(CC)c1ccc(N=Nc2nn(C)c(C)c2[N+](=O)[O-])cc1,1.4µM*,5.8µM*,0.79µM*,?,1.7µM*,14µM*
O=C(Nc1ccc2oc(-c3ccccc3)nc2c1)c1ccco1,2.5µM*,?,1.8µM*,?,4.8µM*,13µM*
Cc1ccc(NC(=O)c2cnccn2)c(Br)c1,?,?,?,?,21µM*,.
Cc1cc(C)c2c(N)c(C(=O)c3ccc(Br)cc3)oc2n1,0%,-3%,-1%,-2%,?,.
Oc1ccc2ccccc2c1SSc1c(O)ccc2ccccc12,1%[46.1 µM],.,5%[46.1 µM],.,.,.
O=C(Nc1ccccc1)Nc1cccc2cccnc12,23%,6.3µM*,3%,?,6µM*,14µM*
O=C(NCc1ccc(F)cc1)c1cc(-c2ccco2)on1,14%,1%,2%,?,1%,20µM*
Clc1ccccc1-c1nnc(-c2cccs2)o1,1.3µM*,?,2.2µM*,?,9.5µM*,11µM*
COC(=O)c1ccc(NC(=O)c2ccccc2NS(C)(=O)=O)cc1,1%,-4%,0%,19%,12µM*,6%
CC(=O)Nc1ccc(S(=O)(=O)N2CCC(C(=O)Nc3nccs3)CC2)cc1,-1%,0%,-2%,-1%,2%,.
CCOc1cc(/C=N/NC(=O)c2ccncc2)cc(Cl)c1OS(C)(=O)=O,1%,-1%,-3%,15µM*,-11%,-2%
CN1C(=O)C2(c3ccccc31)N(c1cccc(C(F)(F)F)c1)C(=O)CS2(=O)=O (centres undefined),.,.,.,.,-5%,.
